Reference: PubChem BioAssay (Tox21)
Inconclusive results are not listed. A number with no mark means an inactive call. Activity calls are given as the source filed them. Calls come from the whole dose curve; as a rule, active = well fitted cell-killing curve with a large enough effect in the repeat runs; inconclusive = weak or mixed curves, or effect the other way; inactive = flat fitted curve, though single readings scatter.

Assay: qHTS assay to identify small molecule antagonists of the estrogen receptor alpha (ER-alpha) signaling pathway using the BG1 cell line in the presence of 0.1 nM 17-beta-estradiol - cell viability counter screen (AID 1259241); note: nearly all actives have a fitted effect of over 40% in size
Details: VM7Luc4E2 (BG1) viability, CellTiter-Fluor protease, 22 h, 0.1 nM estradiol agonist added; series mostly up to 92.4 µM; activity change, negative = cytotoxicity: at the top concentration
Description: National Center for Advancing Translational Sciences [NCATS]
NIH Chemical Genomics Center [NCGC]
U.S. Environmental Protection Agency [EPA]
National Institutes of Environmental Health Sciences [NIEHS]
National Toxicology Program [NTP]
U.S. Food and Drug Administration [FDA]
Estrogen receptor (ER), a member of the nuclear hormone receptor plays an important role in development, metabolic homeostasis and reproduction. Two subtypes of ER, ER-alpha and ER-beta, have similar expression patterns with some uniqueness in both types. Endocrine disrupting chemicals (EDCs) and their interactions with steroid hormone receptors like ER causes disruption of normal endocrine function. Therefore, it is important to understand the effect of environmental chemicals in ER signaling pathway. For identifying ER antagonists, VM7Luc4E2 cell line was used to screen against Tox21 compound libraries.
VM7Luc4E2 cell line (provided by Denison MS, University of California) endogenously express full-length ER-alpha and is stably transfected with a plasmid containing four estrogen responsive elements (ERE) upstream of a luciferase reporter gene. The current screening for identification of ER-alpha inhibitors against Tox21 compound libraries used lower concentration (0.1 nM) of 17beta-Estradiol as a stimulator. The cytotoxicity of the Tox21 compound libraries against VM7Luc4E2 cell line was tested by measuring live-cell protease activity using CellTiter-Fluor assay in the same wells.
Tox21 Assay Protocol Summary:
VM7Luc4E2 cells were cultured in phenol red free assay medium containing 10% charcoal stripped FBS for 5 days prior to the assay. The cells were dispensed at 4,000 cells/well in 4 uL of assay medium into white wall/solid-bottom 1536-well plates (Corning Life Sciences, Corning, NY) using a Multidrop Combi (ThermoFisher Scientific, Waltham, MA) dispenser. After the assay plates were incubated at 37C and 5% CO2 for 24 hr, 23 nL of compounds dissolved in DMSO, positive controls or DMSO only was transferred to the assay plates by a Pintool station (Kalypsys, San Diego, CA). The transfer of compounds was followed by the addition of 1 uL of 0.1 nM (final concentration) agonist (17beta-Estradiol)/assay medium using a Flying Reagent Dispenser (FRD, Aurora Discovery, San Diego, CA). The plates were incubated at 37C and 5% CO2 for 22 hr. For cytotoxicity assay, 1 uL of CellTiter-Fluor reagent (Promega Corporation, Madison, WI) was added to each well using the FRD and after 30 min incubation at 37C and 5% CO2, The fluorescence intensity was measured using ViewLux plate reader (PerkinElmer, Shelton, CT).
% is set by controls: 0 for no effect and ±100 for the full control effect; potency is the fitted concentration of half-maximal effect.

Compound	activity change, negative = cytotoxicity	Potency
FC(F)(F)c1cccc(C2=CCN(CCc3ccc4ccccc4c3)CC2)c1	7.85% [at 42.5 µM]	
COc1ccc(/C(=C/C(=O)N2CCOCC2)c2ccc(Cl)cc2)cc1OC	-1.05%	
O=C(Cl)c1ccc(Cl)cc1	-0.695%	
Clc1ccc(C(c2ccc(Cl)cc2)C(Cl)(Cl)Cl)cc1		inactive
CC(C)CBr	0.0996%	
O=C(O)C1C2CCC(O2)C1C(=O)O (stereo not given)		inactive
Cc1cc(N=Nc2ccccc2C)ccc1N		24.3 µM (active)
CC(C)CC(C)Nc1ccc(Nc2ccccc2)cc1 (stereo not given)		53.5 µM (active)
CN(C)c1ccc(N=Nc2ccccc2)cc1		54.5 µM (active)
Cc1ccc(OP(=O)(Oc2ccccc2)Oc2ccccc2)cc1	-4.35%	
CCc1ccccc1C	-0.981%	
Brc1c(Br)c(Br)c(Oc2c(Br)c(Br)c(Br)c(Br)c2Br)c(Br)c1Br	5.06% [at 19 µM]	
Oc1ccc(C2(c3ccc(O)cc3)CCCCC2)cc1	-11.2%	
CC(C)OS(C)(=O)=O	13.5%	
ClC1=C(Cl)C2(Cl)C3C(Cl)C=CC3C1(Cl)C2(Cl)Cl (stereo not given)		inactive
C1CCC2CCCCC2C1 (stereo not given)	11%	
CC(=[OH+])/C=C(/C)[O-].CC(=[OH+])/C=C(\C)[O-].CC(=[OH+])/C=C(\C)[O-].[Al]	-0.465%	
O=c1[nH]c2ccccc2n1CCCN1CCC(n2c(=O)[nH]c3cc(Cl)ccc32)CC1	-24.9% [at 42.5 µM]	
Cc1ccc(C(=O)Cl)cc1	10.1%	
O=C(CCl)Nc1ccccc1		61.1 µM (active)

Compound	activity change, negative = cytotoxicity	Potency
CC1(C)[C@H](C(=O)O[C@H](C#N)c2cccc(Oc3ccccc3)c2)[C@@H]1/C=C(\Cl)C(F)(F)F		inactive
CC1(C)CN=C(NN=C(/C=C/c2ccc(C(F)(F)F)cc2)/C=C/c2ccc(C(F)(F)F)cc2)NC1		61.1 µM (active)
CC(=O)Nc1ccc2c(c1)Cc1ccccc1-2	8.45%	
c1ccc(OCC2CO2)cc1 (stereo not given)	0%	
[Cl][Sn]([c]1ccccc1)([c]1ccccc1)[c]1ccccc1		4.11 µM (active)
C[C@H]1O[C@@H](O[C@H]2[C@@H](O)C[C@H](O[C@H]3[C@@H](O)C[C@H](O[C@H]4CC[C@@]5(C)[C@H](CC[C@@H]6[C@@H]5CC[C@]5(C)[C@@H](C7=CC(=O)OC7)CC[C@]65O)C4)O[C@@H]3C)O[C@@H]2C)C[C@H](O)[C@@H]1O		inactive
Oc1ccc(C(=C(Cl)Cl)c2ccc(O)cc2)cc1	-0.74%	
Clc1ccc(-c2ccc(Cl)c(Cl)c2Cl)c(Cl)c1Cl	7.97%	
Cc1cc(SCc2sc(-c3ccc(C(F)(F)F)c(F)c3)nc2C)ccc1OCC(=O)O	-5.91%	
C[C@]12Cc3nonc3C[C@@H]1CC[C@@H]1[C@@H]2CC[C@@]2(C)[C@H]1CC[C@]2(C)O	-3.77% [at 42.5 µM]	
Clc1ccc(CCC(Cn2ccnc2)Sc2c(Cl)cccc2Cl)cc1 (stereo not given)	2.68% [at 42.5 µM]	
CCCCCCCCCCCCCCC(Br)C(=O)O (stereo not given)	5.72%	
Nc1ccccc1C(=O)Oc1ccc2ccccc2c1	-1.61%	
[CH3][Hg][Cl]	2.89%	
CNC(C)Cc1ccc2c(c1)OCO2 (stereo not given)	-12.1%	
C[C@@H](Oc1ccc(Cl)cc1Cl)C(=O)O	2.47%	
O=C(O)c1cc[c]([Hg][Cl])cc1	-3.95%	
CC(C)[C@H](C(=O)OC(C#N)c1cccc(Oc2ccccc2)c1)c1ccc(OC(F)F)cc1 (stereo not given in full)	-9.19%	
CCCCCCCCCCCCBr	-7.14%	
CCCCCCCCCBr	6.57%	
